Six compounds from PubChem BioAssay (NCATS) can be followed below.

Several values for one entry are separate records, joined by “and”; a condition that tells them apart may be missing. Equal entries are not always repeated. Inconclusive results are not listed. Activity calls are given as the source filed them. Unless noted, the call rests on the fitted dose curve; in most records, active means well fitted curve in the direction sought with a large enough effect; inconclusive means small, poorly fitted or top-dose-only effect, or another doubt; inactive means no such curve, though single readings can be large; an effect the other way counts as inactive or inconclusive.

For assay [1], the target named is Arylsulfatase A (Homo sapiens) (UniProt P15289). As to the kind of experiment: qHTS screen for enhancers of Arylsulfatase A (ASA1): LOPAC Validation Assay (AID 720538). The gist of the method:
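SV40-transformed fibroblasts from an MLD patient (ASA-I179S) were treated with compound for 48 h at 37 C. They were then lysed with 0.5 mM pNCS substrate (final) for 14 h at room temperature and stopped with NaOH; signal read by fluorescence (Ex 525/Em 598 nm), with increase denoting enhanced activity.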
In general terms: Quantitative high-throughput screening tests each substance at several concentrations.

Assay [2] can be described thus: qHTS for compounds that reverse cellular toxicity of Amyloid beta (A-beta) peptide in yeast: LOPAC Validation Assay (AID 720559).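 Further: plate controls were DMSO for no effect and equimolar ferric chloride plus clioquinol rescue for full effect.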 The essentials: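 Yeast expressing toxic A-beta grown with pinned compounds at 30 C for 48 hr. Growth measured as absorbance at 600 nm; data normalized to DMSO and to an equimolar FeCl3/clioquinol mixture as positive control.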
Assay [3] is described as follows: qHTS for Activators of Parkin Expression: LOPAC Validation Assay (NLuc Reporter) (AID 720572;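 further: 0% = DMSO and 100% = positive control compound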). The essentials:
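Cells harboring the Parkin-promoter coincidence reporter were treated for 24 h at seven concentrations. NLuc output was measured sequentially after the FLuc channel and scaled between DMSO and positive control values.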

The nature of assay [4]: qHTS for Activators of Parkin Expression: LOPAC Validation Assay (FLuc Reporter) (AID 720573;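 further: 0% = DMSO and 100% = positive control compounds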). The gist of the method:
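Neuronal cell line stably expressing FLuc/NLuc coincidence reporter under the Parkin promoter, 1,500 cells/well, dosed 24 h after seeding in 7-point series for 24 h at 37 C. FLuc luminescence read; normalized to DMSO and positive control (100%).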

Assay [5] has as its target T1, Hexokinase-4 (Homo sapiens) + Glucokinase regulatory protein (Homo sapiens) (UniProt P35557+Q14397). As to the kind of experiment: qHTS assay for inhibitors of recombinant human GCK-GKRP interaction: Diaphorase-coupled assay (AID 743205). The essentials: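 Compounds pre-incubated 20 min with substrate, then 10 nM GST-GCK with 10 nM FLAG-GKRP added. GCK activity coupled via G6PDH and diaphorase to resorufin (5 mM glucose, 0.4 mM ATP, 0.15 mM NADP+, pH 7.6), read kinetically over 30 minutes at Ex 525/Em 590 nm.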

Assay [6] concerns the target T1, Hexokinase-4 (Homo sapiens) + Glucokinase regulatory protein (Homo sapiens). As to the kind of experiment: qHTS assay for inhibitors of recombinant human GCK-GKRP interaction: ADP-Glo assay (AID 743206).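 Further: plate controls were DMSO plus enzyme for no effect and no enzyme for full effect.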 The gist of the method: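 Pin-transferred compounds meet a 15 nM GST-GCK/15 nM FLAG-GKRP/2 uM S6P mix (dispense concentrations). ATP is then added to 0.4 mM final with 5 mM glucose, and the reaction runs 60 min at room temperature. ADP is quantified luminescently.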

Assay [7] has the same target. As to the kind of experiment: qHTS assay for inhibitors of recombinant human GCK-GKRP interaction: HTRF assay (AID 743207).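 Further: 0% = DMSO with GCK present and -100% = DMSO wells lacking GCK.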 The gist of the method:
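HTRF binding of 5 nM GST-GCK and 5 nM FLAG-GKRP with 2 uM S6P in pH 7.1 Hepes buffer (MgCl2, KCl, DTT, Tween 20, BSA). Anti-FLAG XL665 and anti-GST donor added, 60 min at room temperature; 665/615 nm read, normalized to with- and without-GCK controls.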

Assay [8] can be described thus: qHTS profiling of the MIPE4 collection as inhibitors of Plasmodium falciparum (3D7) proliferation (AID 743344; call rule not given here;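 further: scaled between DMSO vehicle wells and 0.29 µM artemisinin as full inhibition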). As to conditions: P. falciparum 3D7 in erythrocytes, SYBR Green DNA fluorescence, 72 h; at 28.5 µM (top of the series) unless noted. The essentials: (§1)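 Parasite DNA was quantified by SYBR Green I fluorescence (ex 485, em 535 nm) after overnight lysis in saponin/Triton buffer at room temperature. Cultures at 0.3% parasitemia and 2.5% hematocrit were first exposed to compound for 72 h at 37 C; signals were normalised to artemisinin (0.29 uM) and vehicle wells.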

Assay [9] in a line: qHTS profiling of the MIPE4 collection as inhibitors of Plasmodium falciparum (DD2) proliferation (AID 743345; call rule not given here). As to conditions: P. falciparum Dd2 in erythrocytes, SYBR Green DNA, 72 h; at 28.5 µM (top of the series) unless noted. The essentials:
as §1

Assay [10] can be described thus: qHTS profiling of the MIPE4 collection as inhibitors of Plasmodium falciparum (DD2) proliferation (Rep 2) (AID 743346; call rule not given here). The settings on record: P. falciparum Dd2 in erythrocytes, SYBR Green DNA, 72 h; at 28.5 µM (top of the series) unless noted. The essentials:
as §1

Assay [11] can be described thus: qHTS Assay for Identifying Gametocytocidal Compounds (AID 743244).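 Further: on the % scale 0 is the no-effect control and ±100 the full control effect; actives lower the fluorescent signal which means gametocytes are killed.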 The settings on record: P. falciparum 3D7 stage III-V gametocytes, alamarBlue, 72 h; max response: stronger effect = lower value. The gist of the method:
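Fluorescence at Ex 525/Em 598 nm, recorded 24 h after alamarBlue addition, reports residual metabolic activity of 3D7 gametocytes (stages III–V) following 72 h compound exposure at 37 °C, 5% CO2.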

Assay [12] can be described thus: qHTS assay for small molecule agonists of the antioxidant response element (ARE) signaling pathway measured by Nrf2-dependant transcriptional activity (AID 720636; active means well fitted curve in the direction sought with a large enough effect in the repeat runs; an effect the other way counts as inactive or inconclusive;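 further: HepG2 cells with an ARE-driven luciferase reporter; % of control where 0% means no effect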). The gist of the method:
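Nrf2-dependent transcription is measured in ARE-luc HepG2 cells: compound is applied for 16 hr at 37 C after a 6 hr attachment period, and luciferase activity is quantified by luminescence using ONE-Glo.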

Assay [13] can be described thus: qHTS assay for small molecule antagonists of the retinoid-related orphan receptor gamma (ROR-gamma) signaling pathway - cell viability counter screen (AID 720652; active means well fitted curve in the direction sought with a large enough effect in the repeat runs; an effect the other way counts as inactive or inconclusive;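 further: CHO reporter cells with doxycycline-induced ROR-gamma expression; compound exposure lasted 16 hr before ATP read; on the % scale 0 is the no-effect control and ±100 the full control effect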). The gist of the method:
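Steps: seed CHO cells bearing TET-inducible ROR and ROR response element-luciferase; rest 5 hr at 37 C; add compound, then doxycycline; incubate 16 hr; add CellTiter-Glo and read luminescence as ATP-based viability.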

The nature of assay [14]: qHTS assay for small molecule agonists of the antioxidant response element (ARE) signaling pathway measured by Nrf2-dependant transcriptional activity - cell viability counter screen (AID 720653; active means well fitted curve in the direction sought with a large enough effect in the repeat runs; an effect the other way counts as inactive or inconclusive; further: on the % scale 0 is the no-effect control and ±100 the full control effect). As to conditions: ARE-bla HepG2 viability, CellTiter-Glo ATP luminescence, 16 h; max response: stronger effect = lower value. The gist of the method: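 ARE-bla HepG2 cells (2,000/well) rested 5 hrs at 37C/5% CO2, then exposed to compounds in DMSO for 16 hrs. Viability was read in the same wells as intracellular ATP by luminescence, 30 min at room temperature after reagent addition.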

Assay [15] can be described thus: qHTS assay for cell viability of HEK293 cells (AID 743288). Further: on the % scale 0 is the no-effect control and ±100 the full control effect; nearly all actives have a fitted effect of over 50% in size. The settings on record: ATP luminescence (CellTiter-Glo), 18 h; max response: stronger effect = lower value. The gist of the method: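 Steps: plate 2,000 parental HEK293 cells per well; incubate ≥5 h, 37 C; add compounds in DMSO; incubate 18 h, 37 C; add CellTiter-Glo; wait 30 min at room temperature; read luminescence.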

A short description of assay [16]: qHTS assay for cell viability of the p53RE-bla HCT-116 cell line (AID 743292). Further: on the % scale 0 is the no-effect control and ±100 the full control effect; nearly all actives have a fitted effect of over 55% in size. The gist of the method: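 ATP-based luminescence, 16 h compound exposure at 37 C, p53RE-bla HCT-116 cells at 4,000/well.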
Assay [17] can be described thus: qHTS for small molecule inhibitors of Yes1 kinase: Counter Assay (AID 686950).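 Further: no kinase present so only ADP-Glo detection of a fixed ADP amount is tested; luminescence from ADP-Glo reporting ADP in a fixed ATP and ADP mixture; 0% = DMSO wells with ATP plus ADP and -100% = ATP-only wells without ADP.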 The essentials: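 Measuring interference with ADP-Glo, the assay ran 60 min at room temperature on an ATP/ADP mix lacking enzyme. Values were normalized to ATP-plus-ADP (maximum) and ATP-only (minimum) DMSO controls.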
Assay [18] is described as follows: qHTS profiling for inhibitors of Plasmodium falciparum (3D7) proliferation (AID 743322).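 Further: infected erythrocytes exposed to compound for 72 h before lysis; 100% = DMSO vehicle wells and 0% = 0.29 µM artemisinin.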 As to conditions: P. falciparum 3D7 proliferation. The gist of the method:
as §1

Assay [19] is described as follows: qHTS profiling for inhibitors of Plasmodium falciparum (DD2) proliferation (AID 743323; call rule not given here). As to conditions: lower = more inhibition. The gist of the method:
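P. falciparum Dd2-infected erythrocytes (0.3% parasitemia, 2.5% hematocrit) exposed 72 h at 37 C, 5% CO2. Lysis with SYBR Green, overnight at room temperature, fluorescence 485/535 nm; normalized to 0.29 uM artemisinin and DMSO.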

A short description of assay [20]: qHTS profiling for inhibitors of Plasmodium falciparum (HB3) proliferation (AID 743324).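 Further: 100% = DMSO vehicle wells and 0% = artemisinin-treated control wells.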 As to conditions: Plasmodium falciparum HB3 blood-stage proliferation. The essentials:
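SYBR Green fluorescence (485 ex/535 em) of lysed cultures, incubated overnight at room temperature in the dark, quantifies parasite DNA. Infected erythrocytes at 0.3% parasitemia and 2.5% hematocrit were exposed 72 h; values normalized to DMSO and 0.29 uM artemisinin controls.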

Arylsulfatase A (Homo sapiens), sequence (P15289 whole entry, looked up): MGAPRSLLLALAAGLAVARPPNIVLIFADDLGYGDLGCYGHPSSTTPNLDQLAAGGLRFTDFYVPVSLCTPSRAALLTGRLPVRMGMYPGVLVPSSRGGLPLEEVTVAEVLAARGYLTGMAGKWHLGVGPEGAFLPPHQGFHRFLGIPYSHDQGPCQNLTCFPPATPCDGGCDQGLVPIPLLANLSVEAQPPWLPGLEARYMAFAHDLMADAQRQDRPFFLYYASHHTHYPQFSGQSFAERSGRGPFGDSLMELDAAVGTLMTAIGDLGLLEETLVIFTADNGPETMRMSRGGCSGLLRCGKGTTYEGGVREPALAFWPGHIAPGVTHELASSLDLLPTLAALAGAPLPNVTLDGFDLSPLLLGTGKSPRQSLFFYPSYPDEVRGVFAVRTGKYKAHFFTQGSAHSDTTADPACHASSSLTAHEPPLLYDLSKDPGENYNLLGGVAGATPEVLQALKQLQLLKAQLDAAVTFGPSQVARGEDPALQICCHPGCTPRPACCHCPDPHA
T1 sequence (P35557 whole entry, looked up): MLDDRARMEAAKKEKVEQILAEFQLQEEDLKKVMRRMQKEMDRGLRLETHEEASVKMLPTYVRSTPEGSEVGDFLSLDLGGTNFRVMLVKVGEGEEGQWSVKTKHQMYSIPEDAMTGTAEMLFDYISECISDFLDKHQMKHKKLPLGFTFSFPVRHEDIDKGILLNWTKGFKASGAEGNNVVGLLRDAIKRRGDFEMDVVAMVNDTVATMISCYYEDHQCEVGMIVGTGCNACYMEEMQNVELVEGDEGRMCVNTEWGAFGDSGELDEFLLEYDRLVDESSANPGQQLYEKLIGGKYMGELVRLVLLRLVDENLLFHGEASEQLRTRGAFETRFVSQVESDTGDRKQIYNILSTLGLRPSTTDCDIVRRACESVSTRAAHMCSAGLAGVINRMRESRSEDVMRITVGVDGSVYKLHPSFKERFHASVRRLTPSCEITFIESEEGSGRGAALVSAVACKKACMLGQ
T1 sequence (Q14397 whole entry, looked up): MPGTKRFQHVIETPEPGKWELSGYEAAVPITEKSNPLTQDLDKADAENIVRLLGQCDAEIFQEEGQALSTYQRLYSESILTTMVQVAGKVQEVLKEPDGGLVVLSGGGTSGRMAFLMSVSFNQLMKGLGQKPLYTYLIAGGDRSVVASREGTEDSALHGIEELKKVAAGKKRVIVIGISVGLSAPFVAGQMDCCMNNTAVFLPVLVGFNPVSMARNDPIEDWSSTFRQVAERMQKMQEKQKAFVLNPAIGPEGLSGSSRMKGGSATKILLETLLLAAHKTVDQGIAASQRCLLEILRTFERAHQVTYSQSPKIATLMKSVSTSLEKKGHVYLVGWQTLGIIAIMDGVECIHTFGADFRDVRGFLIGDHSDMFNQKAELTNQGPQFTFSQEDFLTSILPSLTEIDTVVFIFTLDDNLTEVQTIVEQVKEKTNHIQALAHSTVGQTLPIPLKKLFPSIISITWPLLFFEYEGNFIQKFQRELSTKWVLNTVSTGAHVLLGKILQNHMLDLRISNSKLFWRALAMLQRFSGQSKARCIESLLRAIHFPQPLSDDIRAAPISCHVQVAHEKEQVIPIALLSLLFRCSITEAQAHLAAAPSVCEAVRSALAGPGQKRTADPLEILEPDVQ

As for `CN1CCN(CCCN2c3ccccc3Sc3ccc(Cl)cc32)CC1`, the Potency entry in assay [1], in assay [4], in assay [5], in assay [6] and in assay [7] was “inactive” throughout. Moreover, the compound was called inactive in assay [2] and in [3]. For the same compound, the parasite growth, % of DMSO control in [8] amounted to 6.12%. Besides, in assay [9], the parasite growth remaining, % of DMSO control (lower = more inhibition) worked out at 13%. Moreover, the parasite growth, % of control (lower = inhibition) in [10] is 28.4%.
On to `COC(=O)Nc1nc2ccc(C(=O)c3cccs3)cc2[nH]1`, for which the Potency entry in assay [1], in [4], in assay [5], in [6] and in assay [7] was “inactive” each time. Also, the result in assay [2] and in [3] was inactive. Also, the max response in assay [11] is 22.4% (inactive) and 23.7% (inactive). Besides, in [8], the parasite growth, % of DMSO control amounted to 54.5%. The parasite growth remaining, % of DMSO control (lower = more inhibition) in assay [9] was 93.5%. The parasite growth, % of control (lower = inhibition) in assay [10] stood at 91.6%.
`Cn1c(=O)c2c(ncn2C)n(C)c1=O`: the Potency entry in assay [1], in assay [4], in assay [13], in [5], in assay [6] and in [7] was “inactive” in each case. Also, the Potency result in assay [16] is “inactive”. The compound was classed as inactive in [2], in [3] and in assay [12]. Besides, the max response is 6.29% (inactive) and 2.32% (inactive) in [14]; -4.77% (inactive) and 11.8% (inactive) in assay [11]; 0.413% (inactive) and -8.15% (inactive) in [15]. The parasite growth, % of DMSO control in assay [8] turned out to be 91.2%. The parasite growth remaining, % of DMSO control (lower = more inhibition) in [9] amounted to 96.6%. Further, in assay [10], the parasite growth, % of control (lower = inhibition) was 81.8%.
Take `CC(C)C(=O)Nc1ccc([N+](=O)[O-])c(C(F)(F)F)c1`: the Potency entry in [1], in assay [4], in assay [13], in assay [5], in assay [6] and in assay [7] was “inactive” throughout. The Potency entry in [16] is “inactive”. Moreover, the outcome in assay [2], in assay [3] and in assay [12] was inactive. The max response in [14] was -4.94% (inactive) and -9.28% (inactive); in [11] it was -7.87% (inactive) and -5.86% (inactive); in assay [15], -5.73% (inactive) and -15.5% (inactive).
With `Cc1cn([C@H]2C[C@H](N=[N+]=[N-])[C@@H](CO)O2)c(=O)[nH]c1=O`, the call in [17], in [2], in [3] and in assay [12] was inactive. The Potency result in [1], in assay [13], in [5], in assay [6], in assay [7] and in [16] was “inactive” each time. Moreover, the max response is -2.6% (inactive) in assay [14]; 21.9% (inactive) and 0.942% (inactive) and 16% (inactive) in [11]; -21.7% (inactive) in assay [15]. For the same compound, the parasite growth, % of DMSO control in assay [8] turned out to be 412%. Moreover, in assay [9], the parasite growth remaining, % of DMSO control (lower = more inhibition) amounted to 109%. Also, the parasite growth, % of control (lower = inhibition) in assay [10] is 117%.
For the compound `Cc1ccc(-c2cc(C(F)(F)F)nn2-c2ccc(S(N)(=O)=O)cc2)cc1`, the compound was called inactive in assay [17] and in assay [12]. The max response in assay [14] was -0.182% (inactive); in assay [11], 2.3% (inactive) and -2.23% (inactive); in [15], -4.48% (inactive). The Potency result in [16] was “inactive”. Also, the results for the remaining parasite growth % (stronger effect = lower value) in assay [18] (at 28.7 µM (top of the series)) and in [18] (at 57.5 µM (top of the series)) were 17.6% and 11.7%, respectively. Further, the activity, percent of control in [19] (at 28.7 µM (top of the series)) came to 45.8%; in assay [19] (at 57.5 µM (top of the series)), 21.2%. For the same compound, the remaining proliferation (% of control), lower = more inhibition in assay [20] (at 28.7 µM (top of the series)) turned out to be 12.9%; in assay [20] (at 57.5 µM (top of the series)), 16%. Also, in assay [8], the parasite growth, % of DMSO control came out at 21.9%. Moreover, in assay [9], the parasite growth remaining, % of DMSO control (lower = more inhibition) worked out at 64.9%. In assay [10], the parasite growth, % of control (lower = inhibition) is 35%.
